Source: PubChem BioAssay (NCATS)
Inconclusive results are not listed. Calls of active or inactive are those of the source. Calls come from the whole dose curve; as a rule, active = well fitted curve in the direction sought with a large enough effect; inconclusive = small, poorly fitted or top-dose-only effect, or another doubt; inactive = no such curve, though single readings can be large; an effect the other way counts as inactive or inconclusive.

Key:
[1] = molecular target: Rap guanine nucleotide exchange factor 3 (Homo sapiens) (UniProt O95398); assay: Confirmatory qHTS for antagonist of cAMP-regulated guanine nucleotide exchange factor 3 (EPAC1) (AID 1645880); conditions: EPAC1 Rap1B-BODIPY-GDP exchange, fluorescence; activity, negative = inhibition: at 115 µM (top of the series);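 note: plate controls were DMSO only for no effect and full effect of the ATA control for full effect; nearly all actives have a fitted effect of over 55% in size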
Summary of the method: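 Released BODIPY-GDP fluoresces less than Rap1-bound BODIPY-GDP; the signal is followed at 480/540 nm at 5-min intervals over 30 min, after 5 min at room temperature. Reactions contain 100 nM EPAC1, 250 nM RAP1B-BODIPY-GDP and 50 uM GDP; results are normalized to ATA and DMSO.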

[2] = molecular target: Rap guanine nucleotide exchange factor 3 (Homo sapiens) (UniProt O95398); assay: Confirmatory qHTS for agonist of cAMP-regulated guanine nucleotide exchange factor 3 (EPAC1) (AID 1645881);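 note: EPAC1 catalysed release of BODIPY-GDP from Rap1B seen as fluorescence loss; 100% = effect of cAMP agonist control; nearly all actives have a fitted effect of over 75% in size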
[3] = molecular target: Rap guanine nucleotide exchange factor 3 (Homo sapiens) (UniProt O95398); assay: Counterscreen qHTS for antagonist of cAMP-regulated guanine nucleotide exchange factor 3 (EPAC1) (AID 1645888); note: % of control where 0% means no effect
Summary of the method: (§1)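 Rap1B-BODIPY-GDP 250 nM + GDP 50 uM; cpds 7-pt, final 9.74 nM–152 uM (activator mode) or from 7.32 nM upwards (inhibitor mode); RT; FI 480/540 nm at 5 and 30 min, then ± cAMP, reread.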

[4] = molecular target: Rap guanine nucleotide exchange factor 3 (Homo sapiens) (UniProt O95398); assay: Counterscreen qHTS for agonist of cAMP-regulated guanine nucleotide exchange factor 3 (EPAC1) (AID 1645889); note: % of control where 0% means no effect; nearly all actives have a fitted effect of over 40% in size
Summary of the method: as §1

Chain of Rap guanine nucleotide exchange factor 3 (Homo sapiens) (O95398 whole entry, looked up): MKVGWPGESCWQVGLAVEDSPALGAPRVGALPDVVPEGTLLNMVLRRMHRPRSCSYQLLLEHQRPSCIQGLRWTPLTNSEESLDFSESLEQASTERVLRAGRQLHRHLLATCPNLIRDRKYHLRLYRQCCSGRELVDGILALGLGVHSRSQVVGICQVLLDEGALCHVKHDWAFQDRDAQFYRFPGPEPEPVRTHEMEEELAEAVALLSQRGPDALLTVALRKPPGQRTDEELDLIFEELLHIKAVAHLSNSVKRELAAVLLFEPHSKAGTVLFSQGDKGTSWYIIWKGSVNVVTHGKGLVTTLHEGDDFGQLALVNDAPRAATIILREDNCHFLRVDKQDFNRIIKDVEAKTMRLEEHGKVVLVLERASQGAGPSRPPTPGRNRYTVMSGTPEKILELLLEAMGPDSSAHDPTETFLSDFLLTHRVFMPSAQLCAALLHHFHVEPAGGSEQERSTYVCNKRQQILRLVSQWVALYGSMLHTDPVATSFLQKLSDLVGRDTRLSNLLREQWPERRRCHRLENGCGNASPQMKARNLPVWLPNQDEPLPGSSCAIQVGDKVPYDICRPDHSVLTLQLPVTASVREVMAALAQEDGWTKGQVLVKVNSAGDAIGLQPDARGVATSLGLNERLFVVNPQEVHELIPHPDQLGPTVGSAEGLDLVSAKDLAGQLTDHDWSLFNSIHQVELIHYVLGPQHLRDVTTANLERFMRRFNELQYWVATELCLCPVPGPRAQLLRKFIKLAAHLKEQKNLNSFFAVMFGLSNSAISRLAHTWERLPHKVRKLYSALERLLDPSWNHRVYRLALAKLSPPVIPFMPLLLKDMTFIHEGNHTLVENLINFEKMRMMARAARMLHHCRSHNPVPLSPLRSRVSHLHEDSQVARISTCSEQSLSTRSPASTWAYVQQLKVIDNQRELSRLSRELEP

O=C(Cc1c(F)cccc1Cl)Nc1ccc(S(=O)(=O)Nc2nccs2)cc1
inactive: Potency [1] | Potency [2] | activity change, negative = inhibition [3] 4.41% [at 30.8 µM] | activation [4] 17.6% [at 30.8 µM]

CCC(=O)OC1CC(C)N(C(=O)c2ccccc2)c2ccc(C)cc21 (stereo unspecified)
inactive: Potency [1] | Potency [2] | Potency [3] | Potency [4]

COc1cc(C)c(S(=O)(=O)N2CCCC2)cc1C(C)C
inactive: Potency [1] | Potency [2] | activation [4] 14.6% [at 30.8 µM]

Cc1ccc(C2(c3noc(CN(C)CC4CCCCO4)n3)CCCC2)cc1 (stereo unspecified)
inactive: Potency [1] | Potency [2] | activity change, negative = inhibition [3] -7.57% [at 30.8 µM] | activation [4] -0.372% [at 30.8 µM]

COc1ccc(-c2noc(CN(C(=O)c3c(-c4ccccc4Cl)noc3C)C(C)C)n2)cc1
inactive: Potency [1] | Potency [2] | Potency [3] | Potency [4]

COC(=O)c1ccc2nc(-c3ccc(F)cc3)c(Cc3cccc(F)c3)n2c1
inactive: Potency [1] | Potency [2] | Potency [3] | Potency [4]

COc1ccc(S(=O)(=O)Nc2ncccc2C)c2ccccc12
inactive: Potency [1] | Potency [2] | Potency [3] | Potency [4]

CC(=O)O[C@H]1c2ccccc2-c2ccccc2[C@@H]1OC(C)=O
inactive: Potency [1] | Potency [2] | activity change, negative = inhibition [3] -14.6% [at 30.8 µM] | activation [4] 8.91% [at 30.8 µM]
